Consider 40 compounds from PubChem BioAssay (NCATS).

Inconclusive results are not listed. A call without a number means that no potency is given here. The source made the active and inactive calls. Calls follow the shape of the dose curve; as a rule, active = well fitted cell-killing curve with a large enough effect; inconclusive = small, poorly fitted or top-dose-only effect; inactive = flat fitted curve, though single readings scatter.
Potency is read from the fitted curve at half-maximal effect.

The nature of this assay: MultiTox-Fluor Cytotoxicity Assay - LYMP1-001 - Live Cells (AID 947). Particulars: LYMP1-001 lymphoblastoid cells, live-cell protease fluorescence viability; series mostly up to 92.2 µM. From the text: NIH Chemical Genomics Center [NCGC]
NIH Molecular Libraries Screening Centers Network [MLSCN]
National Institutes of Environmental Health Sciences [NIEHS]
National Toxicology Program [NTP]
We have developed a 1536-well cell-based assay for quantitative high throughput screening (qHTS) against a number of cell lines to determine in vitro cytotoxicity of small molecules. This particular assay uses a human lymphoblastoid cell line (LYMP1-001) purchased from Coriell Institute.
NCGC Assay Protocol Summary:
The MultiTox-Fluor Cytotoxicity Assay (Promega) is a homogeneous method to simultaneously measure the relative number of live and dead cells in culture by detecting changes in cell membrane integrity. There are two fluorogenic peptide substrates in the assay reagent. Viable cells are determined when the cell-permeant substrate (GF-AFC) enters the cell and is cleaved by protease from live cells resulting in liberated fluorophore. This live-cell protease activity restricted to viable cells is proportional to cell number. The dead cells are determined by using fluorogenic cell-impermeant peptide substrate (bis-AAF-R110) which cleaved by dead cell proteases leaking from damaged cell membrane.
Using the MultiTox-Fluor Cytotoxicity Assay, the relative number of live cells was measured in the lymphoblastoid cell line with complete culture medium following compound treatment for 16 hours. The assay was performed in opaque black Kalypsys 1536-well plates. In the screen, tetraoctylammonium bromide was used as positive control. Library compounds were measured for their ability to cause acute toxicity in the cell line, as reflected by a decrease in live cell protease activity, in a concentration-dependent manner. […] AC50 values were determined from concentration-response data modeled with the standard Hill equation.
qHTS protocol for MultiTox-Fluor Cytotoxicity assay
[Step] [Parameter] [Value] [Description]
1. Reagent; 5 uL; 2500 lymphoblastoid cells/well
2. Time; 5 hr; 37 C incubation
4. Controls; 23 nL; Tetraoctylammonium bromide 6.4pM to 92 uM
5. Time; 16 hr; 37 C incubation
6. Reagent; 5 uL; MuliTox-Fluor Assay reagent
7. Time; 60 min; Room Temperature
8. Detection; live-cell fluorescence (Ex/Em=405/510); EnVision plate reader
Keywords: cell viability, cytotoxicity, lymphoblastoid cell line, fluorescence, NTPHTS, NTPHTS_NCGC, NIEHS, EPA, DSSTox, MLSMR, MLSCN, NIH Roadmap, qHTS, NCGC
Consider `CC(=O)OCc1ccc2c(c1)OCO2`, for which the Potency result was “inactive”.

As to `CCCCCCc1ccc(-c2ccc(C#N)cc2)cc1`, the Potency entry was “inactive”.

Take `Cc1c2ccccc2c(C)c2c1ccc1ccccc12`: the Potency result was “inactive”.

For `c1ccc(COCc2ccccc2)cc1`, the Potency entry was “inactive”.

For `CN(C)c1ccc(Cc2ccc(N(C)C)cc2)cc1`, the Potency result was “inactive”.

`Cc1ccc(C(=O)O)cc1[N+](=O)[O-]`: the Potency result is “inactive”.

For `O=C(OCC1CO1)C1CCCCC1C(=O)OCC1CO1` (stereo not given), the Potency result was “inactive”.

On to `CC(C)(C)C(=O)C1C(=O)c2ccccc2C1=O`, for which the Potency entry was “inactive”.

Take `NC(=O)Nc1nc2ccccc2[nH]1`: the Potency entry was “inactive”.

For `Cc1ccc(O)c(N)c1`, the Potency result is “inactive”.

On to `Nc1ccc(-c2ccc(N)c(O)c2)cc1O`, for which the Potency result was “inactive”.

In the case of `Cc1ccc(S(N)(=O)=O)cc1`, the Potency result was “inactive”.

Turning to `C/C(Cl)=C/CCl`, the Potency result is “inactive”.

Regarding `CCCCCCCCOc1ccc(C(=O)O)cc1`, the Potency result was “inactive”.

For `CCCCOC(=O)COc1ccc(Cl)cc1Cl`, the Potency entry was “inactive”.

`O=CC(=O)c1ccccc1`: the Potency entry is “inactive”.

For the compound `CCN(CC)c1ccc2c(C)cc(=O)oc2c1`, the Potency result is “inactive”.

On to `CCCC(=O)OC(=O)CCC`, for which the Potency entry was “inactive”.

Consider `CC(=O)OC(C(=O)c1ccccc1)c1ccccc1` (stereo not given), for which the Potency entry was “inactive”.

Take `O=c1[nH]ncc2ccccc12`: the Potency result was “inactive”.

Regarding `COc1ccc([N+](=O)[O-])cc1N`, the Potency entry was “inactive”.

Turning to `C=CC(C)(O)CCCC(C)CCCC(C)CCCC(C)C` (stereo not given), the Potency result is “inactive”.

As for `CCCCNCC`, the Potency result is “inactive”.

Regarding `CCCCCCCC/C=C\CCCCCCCC(=O)N(CCO)CCO`, the Potency entry is “inactive”.

For the compound `OC1CCCCC1`, the Potency entry was “inactive”.

With `C=CC(=O)CC`, the Potency entry is “inactive”.

With `CC(=O)CC(=O)Nc1ccccc1`, the Potency result was “inactive”.

Consider `COc1ccc(C)cc1N`, for which the Potency entry is “inactive”.

Consider `C=CC(=O)OCCCCCCOC(=O)C=C`, for which the Potency is 39.8 µM (active).

As for `Nc1cc([N+](=O)[O-])ccc1O`, the Potency entry is “inactive”.

Consider `CC(=O)OC1CC(C)OC(C)O1` (stereo not given), for which the Potency result was “inactive”.

Consider `Nc1ccc2c(c1)C(=O)c1ccccc1C2=O`, for which the Potency entry is “inactive”.

For the compound `C1CCCNCC1`, the Potency entry is “inactive”.

In the case of `Oc1ccc(O)c2c(O)cccc12`, the Potency result is “inactive”.

`N=C1C=CC(=C(c2ccc(N)cc2)c2ccc(N)cc2)C=C1`: the Potency was 15.8 µM (active).

As for `CC(C)S`, the Potency entry is “inactive”.

Turning to `OCC(CBr)(CBr)CBr`, the Potency result was “inactive”.

On to `C/C=C/C=C/C=O`, for which the Potency result was “inactive”.

For the compound `Nc1ccc(N=Nc2ccccc2)c(N)c1`, the Potency entry was “inactive”.

Take `CCOc1ccc2nc(N)sc2c1`: the Potency entry is “inactive”.
